# Reference: PubChem BioAssay (NCATS)
# Inconclusive results are not listed. Unmarked numbers belong to inactive results. Active and inactive are the calls of the source. Calls follow the shape of the dose curve; as a rule, active = well fitted curve in the direction sought with a large enough effect; inconclusive = small, poorly fitted or top-dose-only effect, or another doubt; inactive = no such curve, though single readings can be large; an effect the other way counts as inactive or inconclusive.
# Legend:
# [1] = qHTS of pediatric cancer cell lines to identify multiple opportunities for drug repurposing: Confirmatory screen for LAN-5 cells (AID 1347113); conditions: LAN-5 neuroblastoma cell viability; series mostly up to 45.9 µM; also: nearly all actives have a fitted effect of over 65% in size; as to activity change, negative = cytotoxicity: % is scaled to controls: 0 for no effect and ±100 for the full control effect
# In short: (§1)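 Cells (500-1,000/well) in growth media were settled 5 h at 37 degrees C, then given compounds for 48 h. Viability was read as CellTiter-Glo luminescence. Primary runs used MIPE at 11 points (0.78 nM-46 µM) and NPC at 8 points (0.59 nM-46 µM); follow-ups used 11 points.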
# [2] = qHTS of pediatric cancer cell lines to identify multiple opportunities for drug repurposing: Confirmatory screen for NB-EBc1 cells (AID 1347115); conditions: NB-EBc1 neuroblastoma cells, viability (cytotoxicity); series mostly up to 45.9 µM;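 also: cells exposed to compound for 48 h before the viability read; nearly all actives have a fitted effect of over 45% in size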; as to activity change, negative = cytotoxic: % is scaled to controls: 0 for no effect and ±100 for the full control effect
# In short: as §1
# [3] = qHTS of pediatric cancer cell lines to identify multiple opportunities for drug repurposing: Confirmatory screen for control Hh wild type fibroblast cells (AID 1347121); conditions: viability qHTS; series mostly up to 45.9 µM; also: nearly all actives have a fitted effect of over 70% in size;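 as to activity, negative = cytotoxic: plate controls were DMSO for no effect and bortezomib for full effect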
# In short: as §1
# [4] = qHTS of pediatric cancer cell lines to identify multiple opportunities for drug repurposing: Confirmatory screen for U-2 OS cells (AID 1347122); conditions: U-2 OS osteosarcoma cell viability; series mostly up to 45.9 µM; also: nearly all actives have a fitted effect of over 65% in size;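 as to activity change, negative = cytotoxicity: plate controls were DMSO for no effect and bortezomib for full effect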
# In short: as §1
# [5] = qHTS of pediatric cancer cell lines to identify multiple opportunities for drug repurposing: Confirmatory screen for DAOY cells (AID 1347114); conditions: DAOY medulloblastoma cells viability, cytotoxicity qHTS; series mostly up to 45.9 µM; also: nearly all actives have a fitted effect of over 65% in size; as to activity change, negative = cytotoxic: % is scaled to controls: 0 for no effect and ±100 for the full control effect
# In short: (§2)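 Viability measured as metabolically active cells via CellTiter-Glo luminescence following 48 hours of compound exposure, 11-point dilutions in confirmatory testing. 500-1,000 cells/well plated 5 hours before dosing; controls were DMSO and 2.3 µM bortezomib.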
# [6] = qHTS of pediatric cancer cell lines to identify multiple opportunities for drug repurposing: Confirmatory screen for BT-12 cells (AID 1347112); conditions: BT-12 rhabdoid tumor cells, viability; series mostly up to 45.9 µM; also: nearly all actives have a fitted effect of over 55% in size; as to activity change, negative = cytotoxic: % is scaled to controls: 0 for no effect and ±100 for the full control effect
# In short: as §1
# [7] = qHTS of pediatric cancer cell lines to identify multiple opportunities for drug repurposing: Confirmatory screen for SJ-GBM2 cells (AID 1347116); conditions: SJ-GBM2 glioblastoma cells, viability; series mostly up to 45.9 µM; also: nearly all actives have a fitted effect of over 60% in size;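 as to activity change, negative = cytotoxic: plate controls were DMSO for no effect and bortezomib for full effect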
# In short: as §2
# [8] = qHTS of pediatric cancer cell lines to identify multiple opportunities for drug repurposing: Confirmatory screen for BT-37 cells (AID 1347117); conditions: BT-37 pediatric cancer cells, viability; series mostly up to 45.9 µM; also: nearly all actives have a fitted effect of over 55% in size;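 as to activity change, negative = cytotoxic: plate controls were DMSO for no effect and bortezomib for full effect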
# In short: as §1
# [9] = qHTS of pediatric cancer cell lines to identify multiple opportunities for drug repurposing: Confirmatory screen for TC32 cells (AID 1347118); conditions: TC32 Ewing sarcoma cells viability qHTS; series mostly up to 0.556 µM;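 also: cells exposed to compound for 48 h before the read; nearly all actives have a fitted effect of over 65% in size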
# In short: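 Luminescent CellTiter-Glo read-out of metabolically active TC32 cells after 48 h compound exposure. Primary: MIPE 11-point, 0.78 nM–46 µM; NPC 8-point, 0.59 nM–46 µM. Confirmatory: 11-point dilutions.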
# [10] = qHTS of pediatric cancer cell lines to identify multiple opportunities for drug repurposing: Confirmatory screen for MG 63 (6-TG R) cells (AID 1347119); conditions: MG-63 (6-TG resistant) osteosarcoma viability; series mostly up to 45.9 µM; also: nearly all actives have a fitted effect of over 55% in size;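 as to activity change, negative = cytotoxicity: plate controls were DMSO neutral control for no effect and bortezomib for full effect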
# In short: as §1
# Potency is read from the fitted curve at half-maximal effect.
smiles,measurement,setting,value
CC1CCc2c(N3CCC(O)CC3)c(F)cc3c(=O)c(C(=O)O)cn1c23 (centres undefined),Potency,[1],inactive
same,Potency,[2],inactive
same,Potency,[3],inactive
same,Potency,[4],inactive
CN(C)C(=O)Nc1ccc(Cl)c(Cl)c1,Potency,[5],inactive
same,Potency,[2],23.3 µM (active)
CCN1/C(=C/C=C/c2sc3ccccc3[n+]2CC)Sc2ccccc21,Potency,[6],1.17 µM (active)
same,Potency,[1],0.737 µM (active)
same,Potency,[5],0.362 µM (active)
same,Potency,[2],2.61 µM (active)
same,Potency,[7],2.04 µM (active)
same,Potency,[8],0.827 µM (active)
same,Potency,[9],1.04 µM (active)
same,Potency,[10],0.465 µM (active)
same,Potency,[3],0.465 µM (active)
same,Potency,[4],0.811 µM (active)
CCCCCCCCCCC[C@@H](C[C@@H]1OC(=O)[C@H]1CCCCCC)OC(=O)[C@H](CC(C)C)NC=O,Potency,[6],inactive
same,Potency,[1],inactive
same,Potency,[5],inactive
same,Potency,[2],inactive
same,Potency,[7],inactive
same,Potency,[8],inactive
same,Potency,[10],inactive
same,Potency,[3],inactive
same,Potency,[4],inactive
O=[N+]([O-])c1ccc(/C=N\O)o1,Potency,[6],inactive
same,Potency,[1],inactive
same,Potency,[7],0.928 µM (active)
same,Potency,[8],inactive
same,Potency,[9],3.29 µM (active)
same,Potency,[3],inactive
same,Potency,[4],4.14 µM (active)
COc1ccc(C(=O)c2ccccc2)c(O)c1,Potency,[6],inactive
same,Potency,[1],inactive
same,Potency,[5],inactive
same,Potency,[2],inactive
same,Potency,[7],inactive
same,Potency,[8],inactive
same,Potency,[10],inactive
same,Potency,[3],inactive
CCN(CC)CCOc1ccc2c(c1)C(=O)c1cc(OCCN(CC)CC)ccc1-2,Potency,[1],11.7 µM (active)
same,Potency,[8],20.8 µM (active)
same,Potency,[9],9.27 µM (active)
same,Potency,[10],inactive
same,Potency,[3],inactive
same,Potency,[4],inactive
Nc1nc(Cl)nc2c1ncn2[C@@H]1O[C@H](CO)[C@@H](O)[C@@H]1F,Potency,[1],1.65 µM (active)
same,Potency,[7],0.233 µM (active)
same,Potency,[8],0.329 µM (active)
same,Potency,[9],0.369 µM (active)
same,Potency,[10],0.522 µM (active)
same,Potency,[3],inactive
same,Potency,[4],inactive
CCCCCCCCCCCCOCCOCCOCCOCCOCCOCCOCCOCCOCCO,Potency,[5],14.7 µM (active)
same,Potency,[7],inactive
same,Potency,[8],inactive
same,Potency,[4],14.7 µM (active)
O=C(CCCN1CC=C(n2c(=O)[nH]c3ccccc32)CC1)c1ccc(F)cc1,Potency,[1],inactive
same,Potency,[2],inactive
same,Potency,[7],inactive
same,Potency,[8],inactive
same,Potency,[10],inactive
same,Potency,[3],inactive
C[C@@]12C(=O)OC(=O)[C@]1(C)C1CCC2O1,Potency,[6],8.27 µM (active)
same,Potency,[1],2.93 µM (active)
same,Potency,[5],2.93 µM (active)
same,Potency,[2],5.22 µM (active)
same,Potency,[7],8.27 µM (active)
same,Potency,[8],2.08 µM (active)
same,Potency,[9],3.29 µM (active)
same,Potency,[10],2.08 µM (active)
same,Potency,[4],2.93 µM (active)
C[C@H]1O[C@@H](O[C@H]2CC[C@@]3(C)[C@H](CC[C@@H]4[C@@H]3C[C@@H](O)[C@]3(C)[C@@H](C5=CC(=O)OC5)CC[C@]43O)C2)C[C@H](O)[C@@H]1O[C@H]1C[C@H](O)[C@H](O[C@H]2C[C@H](O)[C@H](O[C@@H]3O[C@H](CO)[C@@H](O)[C@H](O)[C@H]3O)[C@@H](C)O2)[C@@H](C)O1,Potency,[6],0.293 µM (active)
same,Potency,[1],0.414 µM (active)
same,Potency,[5],0.117 µM (active)
same,Potency,[2],0.369 µM (active)
same,Potency,[7],0.465 µM (active)
same,Potency,[8],0.185 µM (active)
same,Potency,[9],0.233 µM (active)
same,Potency,[10],0.293 µM (active)
same,Potency,[4],0.293 µM (active)
CCN[C@@H]1C[C@H](N)[C@@H](OC2OC(CN)=CCC2N)[C@H](O)[C@H]1O[C@H]1OC[C@](C)(O)[C@H](NC)[C@H]1O (some centres undefined),"activity change, negative = cytotoxic",[6],-6.5% [at 0.556 µM]
same,"activity change, negative = cytotoxic",[5],15.9% [at 0.556 µM]
same,"activity change, negative = cytotoxic",[2],-1.08% [at 0.556 µM]
same,"activity change, negative = cytotoxic",[7],5.75% [at 0.556 µM]
same,"activity change, negative = cytotoxic",[8],4.53% [at 0.556 µM]
same,Potency,[9],inactive
same,"activity change, negative = cytotoxicity",[10],-17.7% [at 0.556 µM]
same,"activity, negative = cytotoxic",[3],8.41% [at 0.556 µM]
same,outcome,[4],inactive [at 0.556 µM]
O=C(Oc1cccc2cccnc12)c1ccccc1,Potency,[6],9.27 µM (active)
same,Potency,[1],9.27 µM (active)
same,Potency,[5],inactive
same,Potency,[7],inactive
same,Potency,[8],20.8 µM (active)
same,Potency,[10],inactive
same,Potency,[3],inactive
same,Potency,[4],inactive
C=C[C@@]1(C)CC(=O)[C@]2(O)[C@@]3(C)[C@@H](O)CCC(C)(C)[C@@H]3[C@H](O)[C@H](OC(C)=O)[C@@]2(C)O1,Potency,[1],inactive
same,Potency,[5],inactive
same,Potency,[2],inactive
same,Potency,[3],inactive
same,Potency,[4],inactive
NC(N)=NN=C(/C=C/c1ccc([N+](=O)[O-])o1)/C=C/c1ccc([N+](=O)[O-])o1,Potency,[6],9.27 µM (active)
same,Potency,[1],1.17 µM (active)
same,Potency,[5],3.29 µM (active)
same,Potency,[7],2.93 µM (active)
same,Potency,[8],1.47 µM (active)
same,Potency,[4],inactive
